Measured values taken from PubChem BioAssay AID1159580 (chemical genetic matrix, 2015).
Among all 5,500 compounds or so, about 2,000 (36%) were called active. Another 18% or so got no clear call; they are omitted. Rule as the data show it: active = normalized growth mostly below about 0.91 (no sharp cut-off); inconclusive = no clear call, values can overlap the other calls; inactive = mostly above about 0.92. The list shows a part of the results.

Assay: chemical genetic growth profiling, strain panel (AID 1159580);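 also: tested at 20 µM; growth read once vehicle control cultures reached saturation at 30 °C; 1 = growth at the plate median or of vehicle wells; lower values mean less growth of the strain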
Conditions: S. cerevisiae deletion strains, growth OD
[1] = locus YAL040C, strain CLN3, active compounds read low
[2] = locus YCL061C, strain MRC1 (second series), active compounds read low
[3] = locus YDR363W, strain ESC2, active compounds read low
[4] = locus YER002W, strain NOP16, active compounds read low
[5] = locus YMR307W, strain GAS1, active compounds read low
[6] = locus YNL153C, strain GIM3, active compounds read low
[7] = locus YNL175C, strain NOP13, active compounds read low
[8] = locus YNL197C, strain WHI3, active compounds read low
[9] = locus YNL224C, strain SQS1, active compounds read low
[10] = locus YOR083W, strain WHI5 (second series), active compounds read low
[11] = locus YPL055C, strain LGE1, active compounds read low

Measured: normalized growth

Nc1ncnc2c1ncn2C1CCCO1 (centres undefined)
inactive: locus YAL013W, strain DEP1, active compounds read low 1.03 | [1] 1.03 | [2] 0.997 | [3] 1.02 | [4] 0.967 | locus YJR075W, strain HOC1, active compounds read low 1.02 | [5] 1 | [6] 0.989 | [7] 0.986 | [8] 0.967 | [9] 1 | [10] 0.977 | [11] 1.02

O=C1c2cccc3c(Sc4ccccc4)ccc(c23)C(=O)N1NCCO
inactive: locus YAR019C, strain CDC15, active compounds read low 0.921 | locus YBL105C, strain PKC1, active compounds read low 0.926 | locus YBR135W, strain CKS1, active compounds read low 0.92 | locus YBR136W, strain MEC1, active compounds read low 0.929 | locus YBR160W, strain CDC28, active compounds read low 0.922 | locus YDL017W, strain CDC7, active compounds read low 0.929 | locus YDL028C, strain MPS1, active compounds read low 0.924 | locus YDL101C, strain DUN1, active compounds read low 0.916 | locus YDL108W, strain KIN28, active compounds read low 0.929 | locus YDL132W, strain cdc53, active compounds read low 0.941 | locus YDL214C, strain PRR2, active compounds read low 0.861 | locus YDR052C, strain DBF4, active compounds read low 0.941 | locus YDR054C, strain cdc34, active compounds read low 0.936 | locus YDR226W, strain ADK1, active compounds read low 0.952 | locus YDR477W, strain SNF1, active compounds read low 0.853 | locus YER123W, strain YCK3, active compounds read low 0.855 | locus YER133W, strain GLC7, active compounds read low 0.908 | locus YFL009W, strain cdc4, active compounds read low 0.912 | locus YFL029C, strain CAK1, active compounds read low 0.911 | locus YFR003C, strain YPI1, active compounds read low 0.923 | locus YFR019W, strain FAB1, active compounds read low 0.897 | locus YFR028C, strain CDC14, active compounds read low 0.938 | locus YGR040W, strain KSS1, active compounds read low 0.859 | locus YGR052W, strain FMP48, active compounds read low 0.83 | locus YGR092W, strain DBF2, active compounds read low 0.734 | locus YHR079C, strain IRE1, active compounds read low 0.84 | locus YHR082C, strain KSP1, active compounds read low 0.8 | locus YHR205W, strain SCH9, active compounds read low 0.857 | locus YIL147C, strain SLN1, active compounds read low 0.921 | locus YJL095W, strain BCK1, active compounds read low 0.771 | locus YJL128C, strain PBS2, active compounds read low 0.816 | locus YJL157C, strain FAR1, active compounds read low 0.896 | locus YJR016C, strain ILV3, active compounds read low 0.921 | locus YJR066W, strain TOR1 (second series), active compounds read low 0.93 | locus YJR066W, strain TOR1, active compounds read low 0.805 | locus YKL048C, strain ELM1, active compounds read low 0.831 | locus YKL067W, strain YNK1, active compounds read low 0.861 | locus YKL101W, strain HSL1, active compounds read low 0.804 | locus YKL193C, strain SDS22, active compounds read low 0.912 | locus YKL203C, strain TOR2, active compounds read low 0.887 | locus YLR133W, strain CKI1, active compounds read low 0.844 | locus YLR403W, strain SFP1, active compounds read low 0.863 | locus YML070W, strain DAK1, active compounds read low 0.857 | locus YMR001C, strain CDC5, active compounds read low 0.914 | locus YMR205C, strain PFK2 (second series), active compounds read low 0.854 | locus YMR277W, strain FCP1, active compounds read low 0.904 | locus YNL006W, strain LST8, active compounds read low 0.931 | locus YNL020C, strain ARK1, active compounds read low 0.814 | locus YNL161W, strain CBK1, active compounds read low 0.927 | locus YNL183C, strain NPR1, active compounds read low 0.784 | locus YNL207W, strain RIO2, active compounds read low 0.922 | locus YNL222W, strain SSU72, active compounds read low 0.921 | locus YNL307C, strain MCK1 (second series), active compounds read low 0.834 | locus YOL078W, strain AVO1, active compounds read low 0.911 | locus YOL136C, strain PFK27, active compounds read low 0.853 | locus YOR061W, strain CKA2, active compounds read low 0.877 | locus YOR119C, strain RIO1, active compounds read low 0.936 | locus YOR231W, strain MKK1, active compounds read low 0.845 | locus YOR329C, strain SCD5, active compounds read low 0.93 | locus YPL031C, strain PHO85, active compounds read low 0.837 | locus YPL153C, strain RAD53, active compounds read low 0.82 | locus YPL204W, strain HRR25, active compounds read low 0.837 | locus YPL209C, strain IPL1, active compounds read low 0.923 | locus YPR025C, strain CCL1, active compounds read low 0.926 | locus YPR106W, strain ISR1, active compounds read low 0.915 | locus YPR111W, strain DBF20, active compounds read low 0.957 | strain NNK1, active compounds read low 0.897 | strain TSCII, active compounds read low 0.917
active: locus YHR030C, strain SLT2, active compounds read low 0.577 | locus YLR113W, strain HOG1, active compounds read low 0.771 | locus YPL256C, strain CLN2, active compounds read low 0.757

C[N+]1(C)CCOC(O)(c2ccc(-c3ccc(C4(O)C[N+](C)(C)CCO4)cc3)cc2)C1 (centres undefined)
inactive: [1] 1.09 | [2] 0.993 | locus YDR150W, strain NUM1, active compounds read low 0.99 | [3] 1.02 | [4] 1 | locus YGR078C, strain PAC10, active compounds read low 1.01 | locus YMR263W, strain SAP30, active compounds read low 1 | [5] 0.993 | [6] 1.05 | [7] 1 | [8] 1.01 | [9] 1 | [10] 1.02 | [11] 0.971 | locus YPL241C, strain CIN2, active compounds read low 1
